ADAM10 inh: human ADAM10 inhibitors, primary screen, biochemical, QFRET, HTS | inhibition, % at 7 µM | AID 720582, 2013 | 370,000 tested, 0.62% active | recombinant ADAM10, EDANS/DABCYL FRET peptide cleavage, 3 h | Disintegrin and metalloproteinase domain-containing protein 10 (Homo sapiens), O14672;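 active = inhibition above a per-campaign cutoff equal to the mean of compounds falling between control-based bounds plus 3 SD, cut at about 20% in these data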
Target sequence (O14672 214-748 limits assumed): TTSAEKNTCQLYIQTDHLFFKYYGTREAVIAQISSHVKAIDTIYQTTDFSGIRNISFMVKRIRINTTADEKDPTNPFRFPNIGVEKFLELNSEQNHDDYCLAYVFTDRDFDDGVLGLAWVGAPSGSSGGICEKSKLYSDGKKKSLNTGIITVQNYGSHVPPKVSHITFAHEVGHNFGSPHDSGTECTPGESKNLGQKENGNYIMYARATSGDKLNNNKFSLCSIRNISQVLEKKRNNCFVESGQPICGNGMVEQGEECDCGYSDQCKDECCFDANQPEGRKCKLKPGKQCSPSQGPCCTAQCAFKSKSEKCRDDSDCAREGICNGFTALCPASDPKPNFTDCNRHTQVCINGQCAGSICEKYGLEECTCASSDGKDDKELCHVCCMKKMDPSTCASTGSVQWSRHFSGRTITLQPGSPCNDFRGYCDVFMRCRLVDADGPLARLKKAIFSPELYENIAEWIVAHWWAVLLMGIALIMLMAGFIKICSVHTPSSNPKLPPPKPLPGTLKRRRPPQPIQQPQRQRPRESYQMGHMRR
rRNA inh HTS: reduced GFP signal of wild-type E. coli, primary screen, bacterial rRNA inhibitor project, GFP/RFP fluorescence, OD600, single point; E. coli WT GFP vs humanized-ribosome RFP mutants, 24 h; stronger effect = lower value; DMSO median 0, no signal -100; GFP signal change (wild-type ribosome), % (concentration not given with the values); AID 720706, 2013; 350,000 tested, 1.6% active;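 active = significant combined selectivity score with lowered wild-type GFP, culture density cut under 30%, mutant RFP and density less affected; inactive = any of these conditions unmet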
FGF22 binding: binders of human FGF22 protein, primary screen, FGF22 synaptogenesis inhibitor project, biophysical, thermal shift, single point. recombinant FGF22 thermal shift, SYPRO orange fluorescence; percent of sucrose octasulfate shift, DMSO zero. activity (Tm shift, normalised), % at 9.99 µM. 340,000 tested, 1.5% active;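 active = mean Tm shift, scaled 0 neutral to 100 positive control, at about 1.3% or above, every replicate too, limit read from the data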
proKLK7 act: proKLK7 zymogen activators, primary screen, biochemical, fluorescence intensity. activation, % at 7 µM. 370,000 tested, 0.9% active. purified proKLK7, EDANS-DABCYL substrate fluorescence; 100% is mature enzyme control, 0% vehicle. Kallikrein-7 (Homo sapiens), P49862;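 active = activation above the mean of all tested compounds plus 3 SD, computed per campaign excluding outliers beyond control limits, cut at about 13% in these data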
Target sequence (P49862 whole entry, looked up): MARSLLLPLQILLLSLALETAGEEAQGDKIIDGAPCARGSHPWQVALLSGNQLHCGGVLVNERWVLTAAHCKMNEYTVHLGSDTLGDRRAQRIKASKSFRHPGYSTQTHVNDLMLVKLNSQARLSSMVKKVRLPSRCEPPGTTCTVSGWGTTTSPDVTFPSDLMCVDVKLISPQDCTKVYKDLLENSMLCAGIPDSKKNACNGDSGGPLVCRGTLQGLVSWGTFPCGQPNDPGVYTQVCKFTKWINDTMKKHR
ADAM17 inh: ADAM17 inhibitors, primary screen, biochemical, QFRET. Disintegrin and metalloproteinase domain-containing protein 17 (Homo sapiens), P78536. recombinant ADAM17, EDANS/DABCYL FRET peptide cleavage. inhibition, % at 6.95 µM. 370,000 tested, 0.83% active;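 active = inhibition above the mean of compounds lying between control limits plus 3 SD, set per campaign, cut at about 8.5% in these data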
KLK7 act conf: proKLK7 zymogen activators, confirmation, biochemical, fluorescence intensity, triplicate. shares compounds with proKLK7 act. purified proKLK7, EDANS-DABCYL substrate fluorescence; scaled: vehicle 0, mature enzyme 100. activation, % at 7 µM. 3,200 tested, 68% active. AID 686949, 2013;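 active = activation, as change over the incubation, above the mean of all tested compounds plus 3 SD, cut at about 13% in these data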
EDANS-DABCYL int: EDANS-DABCYL substrate optical interference, artefact control for kallikrein-7 zymogen activator project, biochemical, fluorescence intensity, high throughput | shares compounds with proKLK7 act | no enzyme, 4 h; solvent 0%, active enzyme control 100% | activation, % at 7 µM | 3,200 tested, 80% active | AID 686952, 2013;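 active = activation above the all-compound mean plus 3 SD, ignoring values outside control-based bounds, cut at about 4.8% in these data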;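 note: value is the 4 h activation minus the activation read at time zero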
K7 EDANS ctr: counter-screen for kallikrein-7 activators: EDANS-DABCYL interference, dose response; 250 tested, 20% active; shares compounds with proKLK7 act; EDANS-DABCYL peptide fluorescence interference, no enzyme; AID 720493; EC50, µM;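 active = compounds that raise the fluorescence signal in this interference counterscreen, with EC50 at or below 10 µM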;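 note: intact quenched peptide substrate alone read at 355 nm excitation and 520 nm emission; signal is fluorescence gain from T0 to T4 after four hours at room temperature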
Each line names hits and unclear results; the compound was inactive in the other large screens (follow-up assays come after a bar, where shown). Sampled rows, rich in hits. Any-hit rate of the full collection: about 3.8%.

C[C@H](CO)N1C[C@H](C)[C@@H](CN(C)S(C)(=O)=O)Oc2c(NC(=O)CCCN(C)C)cccc2C1=O	none (no result: ADAM10 inh, FGF22 binding, proKLK7 act, ADAM17 inh)
COc1cccc(C#Cc2ccc([C@H]3[C@H]4CN(C(=O)Cc5cccnc5)CC(=O)N4[C@H]3CO)cc2)c1	none (no result: ADAM10 inh, FGF22 binding, proKLK7 act, ADAM17 inh)
Fc1ccc(-c2nc3cnccn3c2NC2CCCC2)cc1	proKLK7 act 58 | KLK7 act conf 63 | EDANS-DABCYL int inactive | K7 EDANS ctr inactive
CC(C)NS(=O)(=O)c1ccc(Oc2ncc(C(F)(F)F)cc2Cl)cc1	none (no result: rRNA inh HTS, FGF22 binding)
O=C(c1cccn2c(=O)c3cc(Cl)ccc3nc12)N1CCOCC1	proKLK7 act 52.2 (no result: rRNA inh HTS, FGF22 binding) | KLK7 act conf 64.9 | EDANS-DABCYL int 73.3
COCCCn1c(C(=O)N2CC(C)OC(C)C2)cc2c(=O)n3ccccc3nc21 (stereo unspecified)	proKLK7 act 82.9 (no result: FGF22 binding) | KLK7 act conf 69.6 | EDANS-DABCYL int 71.2
O=C(c1cccnc1)N1C[C@H]2[C@@H](c3ccccc31)[C@H](CO)N2C(=O)Nc1ccc(F)cc1	none (no result: ADAM10 inh, proKLK7 act, ADAM17 inh)
COc1ccc(CN(C)C[C@H]2OCCCC[C@@H](C)Oc3ccc(NC(=O)Nc4cccc5ccccc45)cc3C(=O)N([C@H](C)CO)C[C@H]2C)cc1	none (no result: ADAM10 inh, proKLK7 act, ADAM17 inh)
CN(C(=O)CN1C(=O)NC2(CCc3ccccc32)C1=O)C1CCS(=O)(=O)C1 (stereo unspecified)	none
O=C1[C@H]2C(c3ccccc3)=NN(c3ccccc3)[C@H]2C(=O)N1c1ccccc1	proKLK7 act 22.4 | KLK7 act conf inactive | EDANS-DABCYL int inactive
CCC(=O)N1CC2(CCN(Cc3cncnc3)CC2)c2c([nH]c3cc(OC)ccc23)[C@H]1CO	none (no result: ADAM10 inh, proKLK7 act, ADAM17 inh)
COC(=O)CSc1ccc(C#N)c(SCC(=O)OC)c1	proKLK7 act 17 (no result: rRNA inh HTS, FGF22 binding) | KLK7 act conf 27 | EDANS-DABCYL int 27
C/C(=N\NC(=O)CC#N)c1cc2ccc(O)cc2oc1=O	proKLK7 act 60.5 | KLK7 act conf 46.3 | EDANS-DABCYL int 43.1
O=C(NN=C1CCCC1)c1cc(Cl)cc(Cl)c1O	rRNA inh HTS -28.8, proKLK7 act 17.5 | KLK7 act conf inactive | EDANS-DABCYL int 15.4
N=c1c(C(=O)NC2CCCC2)cc2c(=O)n3ccccc3nc2n1C1CCCC1	proKLK7 act 50.1 (no result: rRNA inh HTS, FGF22 binding) | KLK7 act conf inactive | EDANS-DABCYL int inactive
CCN(CC)Cc1c(O)ccc2c(=O)c(Oc3ccccc3OC)coc12	proKLK7 act 15 (no result: rRNA inh HTS, FGF22 binding) | KLK7 act conf 44 | EDANS-DABCYL int 33 | K7 EDANS ctr 8.6
CCOC(=O)CC(=O)CSc1nc2c(cc1C#N)CCCCC2	proKLK7 act 29 (no result: rRNA inh HTS, FGF22 binding) | KLK7 act conf 59 | EDANS-DABCYL int 62
C[C@@H]1CN([C@@H](C)CO)S(=O)(=O)c2ccc(-c3ccc(F)cc3)cc2O[C@@H]1CN(C)C	none (no result: ADAM10 inh, proKLK7 act, ADAM17 inh)
COC(=O)CSc1ccccc1C(=O)OC	proKLK7 act 55 | KLK7 act conf 84 | EDANS-DABCYL int 83
COc1ccc2c3c([nH]c2c1)[C@H](CO)N(C(=O)c1ccccc1)CC31CCN(C(=O)Nc2cccc(F)c2)CC1	none (no result: ADAM10 inh, FGF22 binding, proKLK7 act, ADAM17 inh)
COc1ccccc1C(=O)Oc1ccc2c(c1)O/C(=C\c1ccncc1)C2=O	proKLK7 act 15 | KLK7 act conf 36 | EDANS-DABCYL int 38
N#Cc1cnn2c(-c3ccc(Cl)cc3Cl)ccnc12	proKLK7 act 20 | KLK7 act conf 21 | EDANS-DABCYL int 22
CO[C@@H]1CN(C)C(=O)c2cc(NC(=O)Nc3ccc4c(c3)OCO4)ccc2OC[C@H](C)NC[C@H]1C	none (no result: ADAM10 inh, proKLK7 act, ADAM17 inh)
CC(=O)c1ccc(-c2ccc(C(=O)NC3CC(C)(C)NC(C)(C)C3)o2)cc1	proKLK7 act 34 | KLK7 act conf 18 | EDANS-DABCYL int 24
CO[C@@H]1CN(C)C(=O)c2ccc(NC(C)=O)cc2OC[C@@H](C)N(C(=O)CN2CCOCC2)C[C@H]1C	none (no result: ADAM10 inh, rRNA inh HTS, proKLK7 act, ADAM17 inh)
CC(=O)N(C)C[C@H]1Oc2c(NC(=O)NC(C)C)cccc2C(=O)N(C)C[C@@H]1C	none (no result: ADAM10 inh, FGF22 binding, proKLK7 act, ADAM17 inh)
Cc1ccc(N2C=Nc3ccc(C)c4nc(C)cc2c34)cc1	proKLK7 act 49 (no result: rRNA inh HTS, FGF22 binding) | KLK7 act conf inactive | EDANS-DABCYL int inactive
Cc1cc(C)c(C#N)c(SCC(=O)Nc2nonc2N)n1	proKLK7 act 40 | KLK7 act conf 74 | EDANS-DABCYL int 72
O=C(c1ccc(Cl)c(Cl)c1)N1CCC(O)(CN2CCOCC2)CC1	none
COc1cccc(NC(=O)N(C)C[C@H]2Oc3cc(C#CC4(O)CCCC4)ccc3S(=O)(=O)N([C@@H](C)CO)C[C@@H]2C)c1	none (no result: ADAM10 inh, proKLK7 act, ADAM17 inh)
CC(=O)NC(=S)Nc1ccc(NC(=S)NC(=O)c2cccs2)cc1	none
N#CCSc1nc2c(cc1C#N)CCCCCC2	proKLK7 act 15 (no result: rRNA inh HTS, FGF22 binding) | KLK7 act conf 34 | EDANS-DABCYL int 33
Cn1c(C(=O)NCC2CCCO2)cc2c(=O)n3ccccc3nc21 (stereo unspecified)	proKLK7 act 59.4 (no result: rRNA inh HTS, FGF22 binding) | KLK7 act conf 67.6 | EDANS-DABCYL int 73.5
COc1ccc(OC)c(C=Nc2ccccc2-c2nc3ccccc3[nH]2)c1	proKLK7 act 31 | KLK7 act conf inactive | EDANS-DABCYL int inactive
O=C1c2cccc(OCC(=O)N3CCCc4ccccc43)c2CCN1Cc1ccccc1	none
CC1Cc2ccccc2N1C(=O)CNCCCN(C)C (stereo unspecified)	none (no result: rRNA inh HTS, FGF22 binding)
CCOc1ccccc1Oc1c(C)oc2cc(OC(=O)c3ccco3)ccc2c1=O	proKLK7 act 28 (no result: rRNA inh HTS, FGF22 binding) | KLK7 act conf 272 | EDANS-DABCYL int 238
COc1ccc(N2CCN(C(=O)CCNC(=O)c3ccc(C(C)(C)C)cc3)CC2)cc1	none
Cc1ccc(S(=O)(=O)NCC(c2ccco2)N2CCc3ccccc32)cc1 (stereo unspecified)	none
CCN(CC)Cc1c(O)ccc2c(=O)c(-c3ccc4c(c3)OCCO4)coc12	none (no result: rRNA inh HTS, FGF22 binding)
O=C(Nc1ccccc1Cl)N1CCCN(c2nc(-c3ccccc3)ns2)CC1	none
C#CCOc1ccc(C2C3=C(COC3=O)Nc3cc4c(cc32)OCO4)cc1OC (stereo unspecified)	proKLK7 act 69 | KLK7 act conf inactive | EDANS-DABCYL int inactive
N#Cc1c(N)n(CCNC(=O)c2cccs2)c2nc3ccccc3nc12	proKLK7 act 53.2 (no result: rRNA inh HTS, FGF22 binding) | KLK7 act conf 70.6 | EDANS-DABCYL int 82.2
C#CCOCCOCCOCCNc1nc(N2CCOCC2)nc(N2CCN(C(=O)CCCCCCCCCCNC(=O)[C@H](CO)n3cc(CCCSC)nn3)CC2)n1	none
